A selection: hits, their analogues and other compounds. The true share with any hit is near 1.3%.
ADAM17 inh – inhibitors of human ADAM17 | P78536 | recombinant ADAM17, EDANS/DABCYL FRET peptide cleavage | inhibition, % at 6.95 µM | hit rate 0.83% among 370,000 | AID 720648;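 active = inhibition above the mean of compounds lying between control limits plus 3 SD, set per campaign, cut at about 8.5% in these data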;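 also: 0% = DMSO-only wells as the low control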
ADAM10 inh – ADAM10 inhibition, QFRET primary screen | inhibition, % at 7 µM | recombinant ADAM10, EDANS/DABCYL FRET peptide cleavage, 3 h | O14672 | hit rate 0.62% among 370,000;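 active = inhibition above a per-campaign cutoff equal to the mean of compounds falling between control-based bounds plus 3 SD, cut at about 20% in these data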;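 also: 0% = DMSO wells while the 100% control is not disclosed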
GC-A act – GC-A (human) enzyme activation; P16066; HEK293 GC-A cells, cGMP TR-FRET, EC30 ANP; 0% at EC30 ANP, 100% saturating ANP; AID 1671463; activation, % at 10 µM; hit rate 0.14% among 370,000; in the data active = activation above about 40%
NPR2 activator – GC-B (human) receptor activation. HEK293-GC-B cells, CNP EC30, cGMP TR-FRET; 0% at EC30 CNP, 100% saturating CNP. activation, % at 10 µM. P20594. AID 1920062. hit rate 0.11% among 370,000;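 active = activation at 10 µM reaching about 35% in either raw or pattern-adjusted values, limit read from the data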
Target sequence (P20594 whole entry, looked up): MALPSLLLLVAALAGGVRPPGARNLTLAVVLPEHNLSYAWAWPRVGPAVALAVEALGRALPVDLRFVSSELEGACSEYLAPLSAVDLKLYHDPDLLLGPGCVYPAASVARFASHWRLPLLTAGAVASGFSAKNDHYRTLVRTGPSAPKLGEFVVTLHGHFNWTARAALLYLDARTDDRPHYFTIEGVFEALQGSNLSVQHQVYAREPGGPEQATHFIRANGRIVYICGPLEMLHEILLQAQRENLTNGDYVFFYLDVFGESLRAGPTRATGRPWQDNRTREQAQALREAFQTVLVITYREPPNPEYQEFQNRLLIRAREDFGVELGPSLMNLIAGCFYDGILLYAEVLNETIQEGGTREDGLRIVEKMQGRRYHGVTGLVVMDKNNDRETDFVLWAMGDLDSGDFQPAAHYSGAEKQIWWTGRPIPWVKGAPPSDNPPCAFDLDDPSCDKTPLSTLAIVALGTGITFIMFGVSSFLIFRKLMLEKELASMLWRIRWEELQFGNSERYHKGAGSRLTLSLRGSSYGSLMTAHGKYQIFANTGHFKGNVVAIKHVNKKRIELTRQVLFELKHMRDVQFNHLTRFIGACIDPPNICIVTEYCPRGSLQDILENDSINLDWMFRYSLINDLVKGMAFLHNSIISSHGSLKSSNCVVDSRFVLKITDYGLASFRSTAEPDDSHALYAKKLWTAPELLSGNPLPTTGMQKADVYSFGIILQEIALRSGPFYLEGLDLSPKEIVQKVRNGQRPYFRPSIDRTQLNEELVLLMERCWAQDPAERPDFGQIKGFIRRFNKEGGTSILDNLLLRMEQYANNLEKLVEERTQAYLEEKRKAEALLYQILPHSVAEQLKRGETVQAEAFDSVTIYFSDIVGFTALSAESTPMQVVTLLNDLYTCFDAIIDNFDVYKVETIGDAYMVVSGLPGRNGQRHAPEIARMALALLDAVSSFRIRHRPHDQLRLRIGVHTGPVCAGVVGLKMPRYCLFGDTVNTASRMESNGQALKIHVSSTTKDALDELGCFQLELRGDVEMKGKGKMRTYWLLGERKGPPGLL
ADAM10 counter – inhibits human ADAM10 in ADAM17 exosite counter-screen | shares compounds with ADAM17 inh | recombinant ADAM10, EDANS/DABCYL FRET peptide cleavage, 3 h | inhibition, % at 6.95 µM | hit rate 47% among 2,900 | AID 743256;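 active = mean inhibition over the triplicate runs exceeds the activity threshold set in the earlier primary screen, cut at about 20% in these data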;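 also: 0% = DMSO wells and 100% = marimastat wells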
ADAM17 confirm – human ADAM17 inhibition, confirmation; shares compounds with ADAM17 inh; recombinant ADAM17, EDANS/DABCYL QFRET peptide cleavage; inhibition, % at 6.95 µM; hit rate 65% among 2,900; AID 743257;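 active = mean inhibition across replicates above the hit cutoff set in the primary screen, cut at about 8.5% in these data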;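 also: 0% = DMSO wells and 100% = marimastat wells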
* hit, by the source's call.

O=C1NC[C@@H](Cc2cccc3ccccc23)N(CCCCC2CCCCC2)C1=O was read as ADAM17 inh 11*, ADAM10 inh 12, GC-A act 2, NPR2 activator 0, ADAM10 counter 5 and ADAM17 confirm 4.
COc1ccccc1C(=O)NCC(=O)NC(C)CCc1ccccc1 (centres undefined) was read as ADAM17 inh 9.2*, ADAM10 inh -7, GC-A act -1, NPR2 activator -6, ADAM10 counter 3 and ADAM17 confirm 5.
For O=C1N[C@@H](Cc2ccccc2)COC(=O)[C@H](Cc2ccc(F)cc2)C/C=C\C[C@H]1CC(=O)N(CCO)Cc1ccccc1 the results were ADAM17 inh 4, ADAM10 inh 9, GC-A act 2 and NPR2 activator -4.
Screening NNC(=O)COc1ccc2oc3c(c2c1)CCCC3 returned ADAM17 inh 1, ADAM10 inh -2, GC-A act -1 and NPR2 activator 0.
Screening CCN(Cc1ccccc1)S(=O)(=O)c1ccc(S(=O)(=O)N(Cc2ccccn2)Cc2ccco2)cc1 returned ADAM17 inh -4, ADAM10 inh -1, GC-A act 2 and NPR2 activator -2.
Screening O=c1cc(-c2ccccc2Cl)oc2c(NS(=O)(=O)c3ccccc3OC(F)(F)F)ccc(O)c12 returned ADAM17 inh 8.9*, ADAM10 inh 15, GC-A act -3, NPR2 activator 3, ADAM10 counter 34* and ADAM17 confirm 20*.
`COc1cc(-c2c(C(=O)c3ccccc3)[nH]c(N)c2C(N)=O)ccc1O` gave ADAM17 inh -6, ADAM10 inh -6, GC-A act -2 and NPR2 activator -5.
CC(C)(C)OC(=O)C[C@H]1C/C=C\C[C@H](CC(=O)N(CCO)Cc2ccccc2)C(=O)NC[C@H](c2ccccc2)OC1=O was read as ADAM17 inh -6, ADAM10 inh -9, GC-A act 1 and NPR2 activator 2.
CCn1c(CNC(=O)COc2ccc(C(C)C)cc2)nnc1SCC(=O)Nc1cc(F)ccc1C was read as ADAM17 inh 12*, ADAM10 inh 12, GC-A act 2, NPR2 activator 0, ADAM10 counter 1 and ADAM17 confirm 4.
`Cc1nc(NC(=O)CSc2nc3ccccc3s2)sc1C(=O)N(C)C` gave ADAM17 inh 10*, ADAM10 inh 2, GC-A act -3, NPR2 activator -2, ADAM10 counter 10 and ADAM17 confirm 7.
For Cc1ccc(C(C(=O)NC2CCCC2)N(Cc2cccs2)C(=O)CNC(=O)c2cccs2)o1 (centres undefined) the results were ADAM17 inh 9.2*, ADAM10 inh 13, GC-A act -14, NPR2 activator -11, ADAM10 counter -5 and ADAM17 confirm 2.
Screening CCCCc1ccc(S(=O)(=O)NC(=O)C2(C)CCN2C(=O)CC2CC2)cc1 (centres undefined) returned ADAM17 inh 1, ADAM10 inh -26, GC-A act 2 and NPR2 activator 5.
O=C1N[C@@H](Cc2c[nH]c3ccccc23)COC(=O)[C@@H](Cc2ccc(F)cc2)CC/C=C/C[C@@H]1CC(=O)N(CCO)Cc1ccccc1 was read as ADAM17 inh 10*, ADAM10 inh 18, GC-A act -3, NPR2 activator -2, ADAM10 counter 59* and ADAM17 confirm 28*.
For Cc1cc(NC(=O)c2ccc(NS(=O)(=O)c3ccccc3)cc2)no1 the results were ADAM17 inh 1, ADAM10 inh 2, GC-A act -1 and NPR2 activator 9.
O=C(CSc1nc2ccccc2s1)Nc1ccc(Cl)c(S(=O)(=O)N2CCOCC2)c1 was read as ADAM17 inh 5, ADAM10 inh 7, GC-A act -1 and NPR2 activator -10.
CCCCCN1CC(O)=C(c2nc3ccccc3[nH]2)C1=N was read as ADAM17 inh 10*, ADAM10 inh 11, GC-A act 18, NPR2 activator -4, ADAM10 counter 12 and ADAM17 confirm 8.
COc1c(OC(C)=O)ccc(/C=C/c2ccc3ccccc3n2)c1[N+](=O)[O-] was read as ADAM17 inh 17*, ADAM10 inh 17, GC-A act 3, NPR2 activator -5, ADAM10 counter 25* and ADAM17 confirm 14*.
`Cc1ccc(N(CC(=O)NCc2ccncc2)S(C)(=O)=O)cc1Cl` gave ADAM17 inh -3, ADAM10 inh -6, GC-A act -5 and NPR2 activator 4.
COc1ccc(C2c3ccc4ccccc4c3Oc3ncn(CCN4CCOCC4)c(=N)c32)cc1 (centres undefined) was read as ADAM17 inh 9.2*, ADAM10 inh 18, GC-A act -1, NPR2 activator 1, ADAM10 counter 12 and ADAM17 confirm 8.
For CCOC(=O)CNC(=O)CSc1nnc(-c2ccc(C(C)(C)C)cc2)n1-c1ccc(Cl)cc1 the results were ADAM17 inh 8, ADAM10 inh 12, GC-A act -3 and NPR2 activator -3.
Screening O=C(c1c(Cl)nc2sccn12)N1CCN(c2cccc(Cl)c2)CC1 returned ADAM17 inh 9.1*, ADAM10 inh 10, GC-A act -16, NPR2 activator -12, ADAM10 counter -8 and ADAM17 confirm -1.
`O=C1CCC(CNc2ccccc2)N1c1ccccc1` (centres undefined) gave ADAM17 inh 5, ADAM10 inh 9, GC-A act 0 and NPR2 activator -1.
`COc1ccc(C(=O)OCC(=O)c2c[nH]c3ccccc23)cc1OC` gave ADAM17 inh -7, ADAM10 inh -6, GC-A act 3 and NPR2 activator -1.
`Cc1csc(-c2cnn(-c3ccccc3)c2NC(=O)c2ccc(C(F)(F)F)cc2)n1` gave ADAM17 inh 9.3*, ADAM10 inh 13, GC-A act 0, NPR2 activator 3, ADAM10 counter 18 and ADAM17 confirm 11*.
`C=CC[C@@H](CC(=O)N[C@@H](CO)Cc1ccccc1)C(=O)N[C@H](COC(=O)[C@H](CC=C)CC(=O)OC(C)(C)C)Cc1c[nH]c2ccccc12` gave ADAM17 inh 9.9*, ADAM10 inh 18, GC-A act -6, NPR2 activator -11, ADAM10 counter 44* and ADAM17 confirm 23*.
